Screening data from PubChem.
EPAC2 antagonist – antagonists of human EPAC2. Q8WZA2. 360,000 tested, 0.18% active. Potency, µM (titrated, usually from 114 µM), actives largely listed as inhibitors. EPAC2 GEF exchange of Rap1B-BODIPY-GDP, fluorescence; note: nearly all actives have a fitted effect of over 45% in size
EPAC2 agonist – activates human EPAC2 exchange factor; Potency, µM (highest dose often 154 µM), hits mostly activators; AID 720711; Q8WZA2; EPAC2 activation, biochemical qHTS; response scale: 100% = 6.5 mM cAMP response; 360,000 tested, 0.079% active; note: nearly all actives have a fitted effect of over 50% in size
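Each well held 100 nM EPAC2, 250 nM RAP1B-BODIPY-GDP and 50 uM GDP. Fluorescence, read at 5-min intervals to 30 min, was referenced to a 6.5 mM cAMP positive control.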
EPAC1 antag – antagonists of human EPAC1; O95398; EPAC1 GEF assay, Rap1b-BODIPY-GDP exchange fluorescence; Potency, µM (highest dose often 115 µM), actives largely listed as inhibitors; 360,000 tested, 0.14% active; note: nearly all actives have a fitted effect of over 50% in size
EPAC1 agonist – activates human EPAC1 exchange factor; EPAC1 agonist qHTS, biochemical assay; response scale: 100% = response to 6.5 mM cAMP; Potency, µM (doses to about 154 µM), actives largely listed as activators; 360,000 tested, 0.073% active; note: nearly all actives have a fitted effect of over 60% in size
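Normalized to 6.5 mM cAMP, activity reflects EPAC1-catalysed release of BODIPY-GDP from Rap1B, followed kinetically over 30 min at 480 nm excitation, 540 nm emission. Reaction contained 100 nM EPAC1, 250 nM Rap1B-BODIPY-GDP, 50 uM GDP.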
Each line names hits and unclear results; the compound was inactive in the other large screens. Only some compounds are listed: those with a hit (about 0.38% of all), similar ones and a draw of the others. Calls come from the whole dose curve; as a rule, active = well fitted curve in the direction sought with a large enough effect; inconclusive = small, poorly fitted or top-dose-only effect, or another doubt; inactive = no such curve, though single readings can be large; an effect the other way counts as inactive or inconclusive.

CC1(C)CC2(C)CC(=O)C1C(C(=O)O)C2C(=O)O (stereo not drawn)	none
O=C(c1ccco1)N(CCC(c1ccccc1)c1ccco1)Cc1ccccc1 (stereo not drawn)	EPAC2 antagonist inconclusive, EPAC1 antag 89µM
O=C1C=C(c2ccccc2)C(c2ccccc2)C1 (stereo not drawn)	EPAC2 antagonist 35.5µM
O=C(O)c1ccc(S(=O)(=O)/N=C2\C=C(Nc3ccccc3F)C(=O)c3ccccc32)cc1	EPAC2 antagonist inconclusive, EPAC1 antag 22µM
COCCCNC(=O)C(C#N)c1nc2ccccc2nc1N1CCN(Cc2ccccc2)CC1 (stereo not drawn)	EPAC2 antagonist 79µM
O=C1NN(c2ccccc2)C(=O)/C1=C/c1ccc(Sc2cccc3ccccc23)o1	EPAC1 antag 56.2µM
O=C1c2ccccc2C(c2nnnn2Cc2ccccc2)N1Cc1ccco1 (stereo not drawn)	none
O=C1c2cccc3c(N4CCCCC4)ccc(c23)C(=O)N1c1cccc(O)c1	EPAC2 agonist 100µM, EPAC1 agonist inconclusive
O=C1NC(=Nc2ccccc2)S/C1=C\C=C\c1ccco1	EPAC1 antag inconclusive
COc1ccc(C=NNC(=O)c2cc(C)oc2C)cc1O	EPAC1 antag inconclusive
COc1cc2c(c(OC)c1OC)C(c1ccc3c(c1)OCO3)CC(=O)O2 (stereo not drawn)	EPAC2 antagonist 40µM
O=C(O[C@@H]1OC2COC(=O)c3cc(O)c(O)c(O)c3-c3c(cc(O)c(O)c3O)C(=O)O[C@@H]([C@H]1O)[C@@H]2O)c1cc(O)c(O)c(O)c1	EPAC1 antag 89µM
O=C(COC(=O)Cc1ccc(S(=O)(=O)N2CCOCC2)s1)Nc1ccccc1Cl	none
C#CCOCCOCCOCCNc1nc(N2CCN(C(=O)CCCCCCCCCCNC(=O)[C@@H](CCSC)n3cc(CCO)nn3)CC2)nc(N2CCN(C(=O)CCCCCCCCCCNC(=O)[C@H]([C@@H](C)CC)n3cc(CCCCN=C(N)N)nn3)CC2)n1	EPAC2 antagonist inconclusive, EPAC1 antag inconclusive
COc1ccccc1NS(=O)(=O)c1ccc(OC)c(OC)c1	none
CCCN1C(=O)c2ccccc2NC1c1ccc(OC)cc1O (stereo not drawn)	none
CCCN(CC(=O)Nc1ccccc1C)C(=O)COC(=O)c1cnc(C)cn1	none
COc1cccc(CNc2ccc(S(=O)(=O)Nc3nccs3)cc2)c1O	EPAC2 antagonist inconclusive
CC1CN(S(=O)(=O)c2cccc(C(=O)Nc3ccccc3N3CCOCC3)c2)CC(C)O1 (stereo not drawn)	EPAC1 agonist 25.1µM
O=C(O)/C=C/c1ccc([N+](=O)[O-])o1	none
O=C(/C=C/c1ccncc1)c1ccc2c(c1)OCCO2	none
O=C(COc1ccc(F)cc1)Nc1nc(-c2cccnc2)cs1	none
CCCN1C(=O)c2ccccc2NC1c1ccc(OC)c(CSc2ccccn2)c1 (stereo not drawn)	EPAC2 antagonist 14.1µM, EPAC1 antag inconclusive
CCOC1=CC2=C(C(=O)C(Cl)=CC2=O)[C@@H]2CN(S(=O)(=O)c3ccc(C)cc3)[C@@H](c3ccccc3)[C@H]12	EPAC1 antag 56.2µM
O=S(=O)(Nc1nccs1)c1ccc(NCc2cc(Br)cc(Br)c2O)cc1	EPAC2 antagonist 2.82µM, EPAC1 antag inconclusive
C/C(=N/NC(=O)c1ccncc1)c1cc2ccc(O)cc2oc1=O	EPAC2 agonist 89µM, EPAC1 agonist 100µM
O=C1NC(=S)S/C1=C\C=C\c1ccc([N+](=O)[O-])o1	EPAC2 antagonist 50.1µM, EPAC1 antag 56.2µM
Cc1cc(S(=O)(=O)N2CCN(CC(=O)N(C)Cc3ccccc3)CC2)ccc1Br	EPAC1 agonist 63µM
COc1ccc(N2C(=O)c3ccccc3NC2c2ccc(OC)c(CSc3ccccn3)c2)cc1 (stereo not drawn)	none
CCCN1CCc2c(sc(NC(=O)c3ccc(S(=O)(=O)N(C)c4ccccc4)cc3)c2C(N)=O)C1	EPAC2 agonist 112µM
CC(=O)NC(c1ccccc1)c1c(O)ccc2ccccc12 (stereo not drawn)	EPAC2 antagonist 39.8µM
CC1(C(=O)NS(=O)(=O)c2ccc(Cl)cc2)CCN1C(=O)C1(c2ccc(Cl)cc2)CCC1 (stereo not drawn)	EPAC2 antagonist inconclusive
C=Cc1cnc([N+](=O)[O-])n1C	none
O=C(O)CCc1ccc(S(=O)(=O)Nc2cc(C(F)(F)F)ccc2N2CCCC2)cc1	none
C[C@@H]1CN([C@@H](C)CO)C(=O)c2cc(C#Cc3ccccc3)cnc2O[C@@H]1CN(C)Cc1ccccn1	none
CCCNC(=O)C1(C)CCCN(Cc2ccc(Oc3ccccc3)cc2)C1 (stereo not drawn)	EPAC1 antag inconclusive
Cc1ccccc1NC1=C/C(=N\S(=O)(=O)c2ccc(C(=O)O)cc2)c2ccccc2C1=O	EPAC2 antagonist 50µM, EPAC1 antag 40µM
Cc1[nH]n(-c2ncc(-c3ccccc3)s2)c(=O)c1C(c1ccc(Cl)cc1)C(C#N)C#N (stereo not drawn)	EPAC1 antag 50µM
CCN1C(=O)[C@@H]2[C@@H]3CN(S(=O)(=O)c4ccc(C)cc4)[C@@H](c4ccccc4)[C@@H]3C(=O)C[C@@H]2C1=O	none
Cc1ccc(F)c(S(=O)(=O)NC(=O)C2(C)CCN2C(=O)C2(c3ccc(Cl)cc3)CC2)c1 (stereo not drawn)	EPAC2 antagonist inconclusive
C=CCN1C(=O)c2cccc3c(N4CCCCC4)ccc(c23)C1=O	EPAC2 agonist 100µM
O=C(O)c1ccccc1C(=O)c1cccc2ccccc12	none
COc1ccc2nc3ccccc3nc2c1NC(=O)c1ccc(Cl)cc1Cl	EPAC2 agonist 100µM, EPAC1 agonist inconclusive
CCCN1CCc2c(sc(NC(=O)c3ccc(S(=O)(=O)N(C)c4ccccc4)cc3)c2C(=O)NC)C1	none
COc1cc(NS(=O)(=O)c2ccc(Nc3nc(-c4ccccc4)cs3)cc2)nc(OC)n1	EPAC1 antag 79.4µM
CC(C)C[C@H](NC(=O)C1(c2ccccc2)CCN(C(=O)[C@H]2CSCN2C(=O)OC(C)(C)C)CC1)C(=O)O	none
O=[N+]([O-])c1cc2ccccc2c(O)c1O	EPAC1 antag inconclusive
O=C1c2cccc3c(O)ccc(c23)C(=O)N1Cc1ccco1	EPAC2 agonist 100µM, EPAC1 agonist 56.2µM
N#Cc1ccc(-c2nc3ccc(Br)cn3c2Cc2ccccc2)cc1	none
O=C1CSC(c2ccc(Cl)cc2Cl)N1c1ccccn1 (stereo not drawn)	EPAC2 antagonist 17.8µM
CC(=O)NC(CCc1ccc(Cl)c(Cl)c1)c1cccc(O)c(=O)c1 (stereo not drawn)	none
CN(Cc1ccccc1)C(=O)[C@@H]1CCCN1C(=O)[C@@H]1CCCN1C(=O)c1ccccc1	none
O=C(Nc1ccccc1N1CCCC1)c1cc(=O)[nH]c2ccccc12	none
C#CCOCCOCCOCCNc1nc(N2CCN(C(=O)CCCCCCCCCCNC(=O)[C@@H](CCSC)n3cc(CCO)nn3)CC2)nc(N2CCN(C(=O)CCCCCCCCCCNC(=O)[C@H]([C@@H](C)CC)n3cc(CCCCCN)nn3)CC2)n1	EPAC2 antagonist inconclusive, EPAC2 agonist inconclusive, EPAC1 antag 44.7µM, EPAC1 agonist inconclusive
C[C@@H]1CN([C@@H](C)CO)C(=O)c2cc(NC(=O)C3CC3)ccc2O[C@@H]1CN(C)C(=O)NC1CCCCC1	none
COc1cc(/C=C/C(=O)c2ccc3c(c2)OCCO3)cc(Br)c1OCC(=O)N(C)C	EPAC1 antag 79.4µM
COC(=O)C[C@@H]1CC[C@@H](NS(=O)(=O)c2ccc(OC)cc2)[C@@H](CO)O1	none
O=[N+]([O-])c1cc(Cl)cc(/C=N/NC(=S)Nc2ccc(S(=O)(=O)N3CCOCC3)cc2)c1O	EPAC2 antagonist 56µM, EPAC1 antag inconclusive
CC(=O)C[C@H]1SC[C@@H](C(C)C)N1S(=O)(=O)c1ccc(C)cc1	EPAC2 antagonist 39.8µM
N#CCCN(C(=O)COC(=O)C1CCN(S(=O)(=O)c2ccccc2C(F)(F)F)CC1)c1ccccc1	none
